# IL1B NFkB pot = enhances IL-1B driven NFkB nuclear translocation; HUVEC IL-1B NFkB p65 nuclear translocation imaging; activation, % at 2 µM; 94,000 compounds, 0.3% hits;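 active = activation above 40%, about the mean plus 3 SD, also judged a hit on visual image review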;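 note: percent activation is computed from the nuclear over cytoplasmic p65 intensity ratio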
# Cav3 T inh = human Cav3.2 channel inhibition, primary screen | Cav3.2-expressing cells, Fluo-4 calcium fluorescence FDSS; stronger effect = lower value | B-score at 10 µM | O95180 | 100,000 compounds, 4% hits;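 active = single-dose well whose peak fluorescence ratio is a statistical outlier from its plate by either plate-standardised score or position-corrected B-score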
# sEH inh = blocks human soluble epoxide hydrolase activity; P34913; recombinant human sEH enzymatic activity assay; inhibition, % at 2 µM; 91,000 compounds, 0.34% hits; AID 707; in the data active = inhibition above about 80%
# NFkB transloc inh = blocks IL-1B driven NFkB nuclear translocation in HUVEC cells | inhibition, % at 2 µM | HUVEC IL-1B NFkB p65 nuclear translocation imaging | 94,000 compounds, 0.43% hits | AID 796;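 active = inhibition above about 30% together with a positive call from visual inspection of the well image, limit read from the data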;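 note: nuclear over cytoplasmic p65 intensity ratio measured by imaging; 0% = IL-1B stimulated DMSO wells and 100% = unstimulated DMSO wells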
# sEH activator = activators of human soluble epoxide hydrolase | purified human sEH enzymatic activity, activator screen | 91,000 compounds, 0.04% hits | AID 717 | P34913 | activation, % at 2 µM; in the data active = activation above about 37%
# IL1B cytotox = toxic to HUVEC cells under IL-1B stimulation | HUVEC cell count loss, Hoechst imaging, IL-1B stimulated | cell count reduction, % at 2 µM | 94,000 compounds, 0.41% hits;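 active = cell count reduction more than 3 SD above the screen-wide mean, cut at about 70% in these data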;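 note: normalized per plate to untreated control cells as the no-loss baseline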
# Active calls of the source: *; · = no result given. Compounds with a hit are over-represented: about 4.6% of the library has one in this group of screens.
SMILES,IL1B NFkB pot,Cav3 T inh,sEH inh,NFkB transloc inh,sEH activator,IL1B cytotox
O=C(c1ccc(=O)oc1)N1CCN(c2ccc(F)cc2)CC1,·,-0.271,·,·,·,·
CCOC(=O)c1cc(NC(=O)C2C3CCC(O3)C2C(=O)O)cc(C(=O)OCC)c1 (centres undefined),3.8,1.48,-3.7,-3.8,3.8,16.6
COc1ccc2cc3cc(C(=O)NCCN4CCN(c5ccccc5F)CC4)oc3nc2c1,44.9*,-1.21,-7.4,-44.9,7.0,-11.4
c1csc(CNCCN2CCOCC2)c1,7.8,-2.19,-18.7,-7.8,18.0,1.9
Cc1ccc(C(C(=O)NC2CCCC2)N(Cc2ccco2)C(=O)CCC(=O)Nc2cc(C)on2)cc1 (centres undefined),-3.5,-2.47,3.7,3.5,-7.0,-37.7
Cc1ccn(CCSCC(=O)O)n1,3.7,0.277,12.3,-3.7,-14.4,86.3*
CCO[C@@H]1OC(C(=O)NC2CC2)=C[C@H](C2CCCCC2)[C@H]1CCCO,·,0.527,·,·,·,·
CN(c1ccc(C(=O)NCCSCc2ccccc2)cc1)S(=O)(=O)c1ccccc1,1.1,-3.3,49.1,-1.1,-48.0,-3.5
COc1ccc(N2C(=O)[C@@H]3[C@H](C2=O)[C@H]2c4ccccc4C=CN2[C@@H]3C(=O)Nc2ccccc2)cc1,12.6,-3.16,-5.2,-12.6,2.4,-27.7
O=C(NC1CCN(C(=O)N2c3ccccc3Sc3ccccc32)CC1)c1ccccc1Cl,29.5,-1.62,6.4,-29.5,-3.5,-2.1
CCN1/C(=C(\O)c2ccccc2)C(=O)c2ccccc2S1(=O)=O,2.5,-3.84*,8.6,-2.5,-6.7,2.1
COc1c(C)cc(S(=O)(=O)N2CCCC2)c(C)c1C,9.1,-1.63,7.2,-9.1,-5.4,2.1
COc1ccccc1NC(=O)N1CCC(c2nc3cc(C)c(C)cc3[nH]2)CC1,-1.3,-0.574,3.2,1.3,-2.9,5.1
c1csc(C2Nc3cccc4cccc(c34)N2)c1,9.6,-1.3,-1.5,-9.6,4.7,-6.2
COc1cc(/C=C/CO)ccc1O[C@@H]1O[C@H](CO)[C@@H](O)[C@H](O)[C@H]1O,·,0.488,·,·,·,·
COc1cccc(-c2csc(N3CCN(C(=O)Nc4ccc(F)cc4)CC3)n2)c1,1.1,-6.48*,16.8,-1.1,-15.6,-17.9
O=c1c2ccccc2nc(SCc2cc(F)cc3c2OCOC3)n1Cc1ccco1,-0.6,-5.98*,5.0,0.6,-7.3,-12.4
CC(C)(C)C(=O)c1sc2nc(-c3cccs3)cc(C(F)(F)F)c2c1N,-1.8,-8.35*,-1.9,1.8,0.6,-22.6
Clc1ccc(Cn2ncc3c(NCc4ccccc4)ncnc32)cc1,11.4,-6.86*,-6.3,-11.4,1.8,-6.3
CN=C(Nc1cc(Cl)ccc1Cl)SC1CC(=O)N(c2ccc(C(=O)OC)cc2)C1=O (centres undefined),0.6,-0.211,18.3,-0.6,-15.5,2.5
COC(=O)CCS(=O)(=O)c1nc(-c2ccccc2)cc(C(F)(F)F)n1,-36.9,0.209,-1.9,36.9*,1.7,-3.7
O=C(CSc1nc2ccccc2s1)NCCOc1ccc(Cl)cc1,·,-6.19*,10.4,·,-10.4,·
CCc1nnc(NC(=O)c2ccc(S(=O)(=O)N3CCCCC3C)cc2)s1 (centres undefined),-4.6,0.0725,15.4,4.6,-15.1,-5.5
On1c(-c2ccccc2)nc2ccc(Cl)cc21,5.3,0.55,4.6,-5.3,-7.1,-78.8
c1ccc(-c2noc(-c3ccc4c(c3)OCO4)n2)nc1,·,0.152,·,·,·,·
SMILES,IL1B NFkB pot,Cav3 T inh,sEH inh,NFkB transloc inh,sEH activator,IL1B cytotox
CCCn1c(N)c(C(c2ccc(C(=O)OC)cc2)N2CCN(c3ccccc3)CC2)c(=O)[nH]c1=O (centres undefined),31.2,-2.59,-5.5,-31.2,4.1,-9.1
CCc1c(C)nc(/N=C(/NC(=O)c2ccccc2)Nc2ccccc2OC)[nH]c1=O,-54.8,·,-2.9,54.8*,2.5,-0.8
Cc1ccc(-n2c(Cc3cccn3C)nnc2SCC(=O)Nc2nnc(C)s2)cc1,·,-0.527,·,·,·,·
O=C(Nc1ccc(Cl)cc1)OCCn1nnnc1C(c1ccccc1Cl)N1CCOCC1 (centres undefined),7.5,-6.88*,3.4,-7.5,-1.7,12.9
O=C(Nc1ccc2nc(-c3ccc(Br)o3)[nH]c2c1)c1cccs1,-98.6,·,10.7,98.6*,-13.1,83.8*
O=C(O/N=C1/CCCc2occc21)c1ccccc1,-1.0,-0.353,-20.2,1.0,17.3,72.1*
O=C(c1ccc(COc2ccccc2Br)cc1)N1CCCCC1,54.3*,·,-4.3,-54.3,2.5,-0.3
COc1cc2c(cc1NC(=O)c1cccc([N+](=O)[O-])c1)oc1ccccc12,-9.2,0.0965,4.0,9.2,-0.8,78.3*
